In ChEMBL document CHEMBL1961873, “Compounds: GSK PKIS; Assays: Nanosyn kinase panel” (2012) one finds inhibition data, which are given here for one compound.

Each structure is given as a SMILES string.

One may read the inhibition as the relative decrease from the control value, in per cent.

In test [1] the target is Sphingosine kinase 1 (Homo sapiens) (UniProt Q9NYA1). As to conditions: at 1 µM.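 Further: mean SPHK1 inhibition value reported from the GSK PKIS kinase panel screen.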
For test [2], the target named is T1, Sphingosine kinase 2 (Homo sapiens) (UniProt Q9NRA0).
T1 sequence (whole entry): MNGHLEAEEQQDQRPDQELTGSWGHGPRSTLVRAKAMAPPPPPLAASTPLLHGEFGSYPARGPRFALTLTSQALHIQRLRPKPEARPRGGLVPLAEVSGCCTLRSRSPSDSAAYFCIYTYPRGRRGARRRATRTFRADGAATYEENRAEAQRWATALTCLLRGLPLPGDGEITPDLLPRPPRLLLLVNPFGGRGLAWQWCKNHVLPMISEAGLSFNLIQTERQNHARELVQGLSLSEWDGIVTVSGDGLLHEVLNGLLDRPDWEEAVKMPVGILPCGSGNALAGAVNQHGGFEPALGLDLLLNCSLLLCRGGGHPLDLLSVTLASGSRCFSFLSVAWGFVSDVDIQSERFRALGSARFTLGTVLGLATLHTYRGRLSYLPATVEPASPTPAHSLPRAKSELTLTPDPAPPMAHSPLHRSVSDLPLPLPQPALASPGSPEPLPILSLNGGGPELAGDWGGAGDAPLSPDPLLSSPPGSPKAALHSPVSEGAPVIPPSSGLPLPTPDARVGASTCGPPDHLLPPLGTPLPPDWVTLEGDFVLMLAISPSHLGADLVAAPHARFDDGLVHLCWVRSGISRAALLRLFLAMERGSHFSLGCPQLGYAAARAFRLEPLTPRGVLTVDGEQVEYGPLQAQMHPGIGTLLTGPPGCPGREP
Conditions: at 0.1 µM.

For test [3], the target named is T1, Sphingosine kinase 2 (Homo sapiens). Conditions: at 1 µM.
Test [4] addresses Casein kinase II subunit alpha (Homo sapiens) (UniProt P68400). Conditions: at 0.1 µM.
The target is the same in test [5]. As to conditions: at 1 µM.
The target of test [6] is T2, Inhibitor of nuclear factor kappa-B kinase subunit alpha (Homo sapiens) (UniProt O15111).
T2 sequence (whole entry): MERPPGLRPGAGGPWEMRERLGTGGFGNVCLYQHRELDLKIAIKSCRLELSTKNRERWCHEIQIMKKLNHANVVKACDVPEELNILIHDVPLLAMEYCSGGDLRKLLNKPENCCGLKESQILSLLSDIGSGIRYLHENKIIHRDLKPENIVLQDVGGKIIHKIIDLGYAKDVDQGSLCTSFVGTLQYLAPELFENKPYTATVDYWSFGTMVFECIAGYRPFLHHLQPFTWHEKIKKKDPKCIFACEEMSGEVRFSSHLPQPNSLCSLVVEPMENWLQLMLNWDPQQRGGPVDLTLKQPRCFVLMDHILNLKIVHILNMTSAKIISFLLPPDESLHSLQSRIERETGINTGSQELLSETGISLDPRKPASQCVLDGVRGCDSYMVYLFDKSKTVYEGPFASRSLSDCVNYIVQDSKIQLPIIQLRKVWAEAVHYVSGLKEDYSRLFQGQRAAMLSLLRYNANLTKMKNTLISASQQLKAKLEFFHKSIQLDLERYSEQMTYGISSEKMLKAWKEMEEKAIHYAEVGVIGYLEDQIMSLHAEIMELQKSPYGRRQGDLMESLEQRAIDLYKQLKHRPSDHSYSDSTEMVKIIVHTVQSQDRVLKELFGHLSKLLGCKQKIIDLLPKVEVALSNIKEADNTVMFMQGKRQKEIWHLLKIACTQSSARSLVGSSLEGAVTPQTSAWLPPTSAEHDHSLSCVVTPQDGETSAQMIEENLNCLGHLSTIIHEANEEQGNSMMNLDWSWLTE
As to conditions: at 0.1 µM.

Test [7] deals with T2, Inhibitor of nuclear factor kappa-B kinase subunit alpha (Homo sapiens). As to conditions: at 1 µM.
Test [8] deals with T3, Inhibitor of nuclear factor kappa-B kinase subunit beta (Homo sapiens) (UniProt O14920).
T3 sequence (whole entry): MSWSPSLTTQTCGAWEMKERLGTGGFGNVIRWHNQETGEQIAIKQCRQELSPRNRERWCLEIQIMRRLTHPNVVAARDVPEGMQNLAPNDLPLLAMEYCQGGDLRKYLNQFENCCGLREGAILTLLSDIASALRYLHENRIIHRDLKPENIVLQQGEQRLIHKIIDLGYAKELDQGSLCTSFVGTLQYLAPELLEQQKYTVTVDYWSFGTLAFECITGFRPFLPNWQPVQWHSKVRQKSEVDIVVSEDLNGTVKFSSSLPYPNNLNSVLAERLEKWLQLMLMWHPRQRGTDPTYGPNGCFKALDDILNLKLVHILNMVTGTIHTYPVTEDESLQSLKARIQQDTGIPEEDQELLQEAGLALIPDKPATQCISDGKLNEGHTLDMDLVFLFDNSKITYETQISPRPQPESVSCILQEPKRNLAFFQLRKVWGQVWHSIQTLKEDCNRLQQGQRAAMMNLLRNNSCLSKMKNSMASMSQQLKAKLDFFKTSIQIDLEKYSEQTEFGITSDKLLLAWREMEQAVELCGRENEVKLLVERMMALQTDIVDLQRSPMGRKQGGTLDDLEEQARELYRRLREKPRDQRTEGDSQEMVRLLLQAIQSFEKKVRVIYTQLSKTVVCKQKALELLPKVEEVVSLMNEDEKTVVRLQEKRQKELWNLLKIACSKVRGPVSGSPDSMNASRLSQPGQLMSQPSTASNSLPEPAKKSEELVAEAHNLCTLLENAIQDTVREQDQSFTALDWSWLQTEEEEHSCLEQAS
Conditions: at 0.1 µM.

For test [9], the target named is T3, Inhibitor of nuclear factor kappa-B kinase subunit beta (Homo sapiens). Conditions: at 1 µM.
In test [10] the target is T4, Inhibitor of nuclear factor kappa-B kinase subunit epsilon (Homo sapiens) (UniProt Q14164).
T4 sequence (whole entry): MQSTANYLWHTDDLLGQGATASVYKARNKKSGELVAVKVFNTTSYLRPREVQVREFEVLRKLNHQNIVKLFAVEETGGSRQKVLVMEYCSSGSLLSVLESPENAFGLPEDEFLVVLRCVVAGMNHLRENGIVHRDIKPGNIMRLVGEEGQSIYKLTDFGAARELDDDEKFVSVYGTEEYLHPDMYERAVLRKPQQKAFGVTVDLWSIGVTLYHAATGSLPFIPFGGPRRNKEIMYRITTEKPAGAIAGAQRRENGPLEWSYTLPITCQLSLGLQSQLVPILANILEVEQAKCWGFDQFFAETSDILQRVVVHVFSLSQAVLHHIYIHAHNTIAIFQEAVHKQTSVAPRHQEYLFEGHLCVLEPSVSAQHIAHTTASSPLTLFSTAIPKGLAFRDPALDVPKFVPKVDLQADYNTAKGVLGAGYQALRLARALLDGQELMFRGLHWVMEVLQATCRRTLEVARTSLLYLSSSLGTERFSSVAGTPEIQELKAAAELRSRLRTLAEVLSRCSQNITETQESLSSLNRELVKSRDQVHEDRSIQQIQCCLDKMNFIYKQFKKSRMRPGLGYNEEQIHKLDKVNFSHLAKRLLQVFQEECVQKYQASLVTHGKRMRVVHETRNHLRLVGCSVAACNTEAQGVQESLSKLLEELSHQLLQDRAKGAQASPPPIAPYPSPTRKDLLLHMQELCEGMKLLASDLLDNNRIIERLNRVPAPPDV
As to conditions: at 0.1 µM.

Test [11] addresses T4, Inhibitor of nuclear factor kappa-B kinase subunit epsilon (Homo sapiens). Conditions: at 1 µM.
Test [12] addresses T5, Serine/threonine-protein kinase Nek1 (Homo sapiens) (UniProt Q96PY6).
T5 sequence (whole entry): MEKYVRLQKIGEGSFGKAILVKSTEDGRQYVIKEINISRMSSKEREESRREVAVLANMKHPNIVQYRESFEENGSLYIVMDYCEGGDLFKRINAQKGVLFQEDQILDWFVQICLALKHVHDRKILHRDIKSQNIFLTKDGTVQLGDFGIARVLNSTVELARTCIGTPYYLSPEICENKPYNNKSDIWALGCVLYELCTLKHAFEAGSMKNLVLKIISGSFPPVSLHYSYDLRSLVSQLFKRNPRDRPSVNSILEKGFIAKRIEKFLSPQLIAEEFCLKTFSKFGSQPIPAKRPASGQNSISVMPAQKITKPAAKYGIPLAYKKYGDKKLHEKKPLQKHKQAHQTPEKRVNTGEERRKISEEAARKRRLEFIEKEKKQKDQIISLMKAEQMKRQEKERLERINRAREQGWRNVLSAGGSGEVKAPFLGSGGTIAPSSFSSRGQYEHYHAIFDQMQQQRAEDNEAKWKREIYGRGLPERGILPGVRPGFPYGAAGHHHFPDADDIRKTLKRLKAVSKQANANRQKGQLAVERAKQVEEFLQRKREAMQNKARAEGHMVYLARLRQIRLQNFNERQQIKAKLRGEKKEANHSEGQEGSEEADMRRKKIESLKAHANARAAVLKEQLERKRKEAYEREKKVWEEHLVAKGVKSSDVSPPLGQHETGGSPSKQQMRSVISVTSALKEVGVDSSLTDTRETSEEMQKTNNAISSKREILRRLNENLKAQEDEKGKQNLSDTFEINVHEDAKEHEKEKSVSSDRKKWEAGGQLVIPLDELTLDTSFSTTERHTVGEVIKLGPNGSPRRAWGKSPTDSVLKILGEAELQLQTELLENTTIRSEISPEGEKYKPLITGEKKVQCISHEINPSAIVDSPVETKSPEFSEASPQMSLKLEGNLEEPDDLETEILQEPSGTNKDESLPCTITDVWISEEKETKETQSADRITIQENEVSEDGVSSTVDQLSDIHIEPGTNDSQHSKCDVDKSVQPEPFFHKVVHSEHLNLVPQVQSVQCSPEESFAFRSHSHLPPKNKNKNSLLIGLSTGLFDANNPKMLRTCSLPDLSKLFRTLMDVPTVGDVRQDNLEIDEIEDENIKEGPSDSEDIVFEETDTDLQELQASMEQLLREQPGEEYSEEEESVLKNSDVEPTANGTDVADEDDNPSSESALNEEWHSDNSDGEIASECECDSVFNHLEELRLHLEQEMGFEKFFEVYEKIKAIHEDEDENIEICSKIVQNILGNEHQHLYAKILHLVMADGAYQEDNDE
Conditions: at 0.1 µM.

The target in test [13] is T5, Serine/threonine-protein kinase Nek1 (Homo sapiens). Conditions: at 1 µM.
Test [14] has as its target T6, Serine/threonine-protein kinase Nek2 (Homo sapiens) (UniProt P51955).
T6 sequence (whole entry): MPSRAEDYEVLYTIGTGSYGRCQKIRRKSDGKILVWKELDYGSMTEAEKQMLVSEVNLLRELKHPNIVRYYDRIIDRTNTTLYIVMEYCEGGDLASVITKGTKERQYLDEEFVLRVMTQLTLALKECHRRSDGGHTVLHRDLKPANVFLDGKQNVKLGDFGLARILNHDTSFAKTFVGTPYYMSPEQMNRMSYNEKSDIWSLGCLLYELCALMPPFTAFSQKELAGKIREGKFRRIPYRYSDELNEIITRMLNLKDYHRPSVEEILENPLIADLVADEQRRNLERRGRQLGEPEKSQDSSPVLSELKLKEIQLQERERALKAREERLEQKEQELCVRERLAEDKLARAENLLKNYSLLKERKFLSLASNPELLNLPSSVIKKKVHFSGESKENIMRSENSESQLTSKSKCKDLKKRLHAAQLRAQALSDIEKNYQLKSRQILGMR
As to conditions: at 0.1 µM.

Test [15] addresses T6, Serine/threonine-protein kinase Nek2 (Homo sapiens). As to conditions: at 1 µM.
The target in test [16] is Serine/threonine-protein kinase Nek6 (Homo sapiens) (UniProt Q9HC98). Conditions: at 0.1 µM.
Sequence of Serine/threonine-protein kinase Nek6 (Homo sapiens) (Q9HC98 whole entry): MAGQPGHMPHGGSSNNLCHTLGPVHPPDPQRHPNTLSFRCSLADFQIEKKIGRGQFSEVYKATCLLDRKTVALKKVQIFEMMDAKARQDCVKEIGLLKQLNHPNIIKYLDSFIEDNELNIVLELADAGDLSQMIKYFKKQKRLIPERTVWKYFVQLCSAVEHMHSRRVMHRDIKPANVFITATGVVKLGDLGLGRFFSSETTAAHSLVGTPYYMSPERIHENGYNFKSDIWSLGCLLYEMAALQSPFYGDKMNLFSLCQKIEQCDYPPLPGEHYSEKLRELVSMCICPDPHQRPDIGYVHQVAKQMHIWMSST
Test [17] has the same target. Conditions: at 1 µM.
Test [18] addresses Serine/threonine-protein kinase Nek7 (Homo sapiens) (UniProt Q8TDX7). As to conditions: at 0.1 µM.
The target is the same in test [19]. As to conditions: at 1 µM.
In test [20] the target is T7, Serine/threonine-protein kinase Nek9 (Homo sapiens) (UniProt Q8TD19).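 Further: reported value is the mean percent inhibition of NEK9.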
T7 sequence (whole entry): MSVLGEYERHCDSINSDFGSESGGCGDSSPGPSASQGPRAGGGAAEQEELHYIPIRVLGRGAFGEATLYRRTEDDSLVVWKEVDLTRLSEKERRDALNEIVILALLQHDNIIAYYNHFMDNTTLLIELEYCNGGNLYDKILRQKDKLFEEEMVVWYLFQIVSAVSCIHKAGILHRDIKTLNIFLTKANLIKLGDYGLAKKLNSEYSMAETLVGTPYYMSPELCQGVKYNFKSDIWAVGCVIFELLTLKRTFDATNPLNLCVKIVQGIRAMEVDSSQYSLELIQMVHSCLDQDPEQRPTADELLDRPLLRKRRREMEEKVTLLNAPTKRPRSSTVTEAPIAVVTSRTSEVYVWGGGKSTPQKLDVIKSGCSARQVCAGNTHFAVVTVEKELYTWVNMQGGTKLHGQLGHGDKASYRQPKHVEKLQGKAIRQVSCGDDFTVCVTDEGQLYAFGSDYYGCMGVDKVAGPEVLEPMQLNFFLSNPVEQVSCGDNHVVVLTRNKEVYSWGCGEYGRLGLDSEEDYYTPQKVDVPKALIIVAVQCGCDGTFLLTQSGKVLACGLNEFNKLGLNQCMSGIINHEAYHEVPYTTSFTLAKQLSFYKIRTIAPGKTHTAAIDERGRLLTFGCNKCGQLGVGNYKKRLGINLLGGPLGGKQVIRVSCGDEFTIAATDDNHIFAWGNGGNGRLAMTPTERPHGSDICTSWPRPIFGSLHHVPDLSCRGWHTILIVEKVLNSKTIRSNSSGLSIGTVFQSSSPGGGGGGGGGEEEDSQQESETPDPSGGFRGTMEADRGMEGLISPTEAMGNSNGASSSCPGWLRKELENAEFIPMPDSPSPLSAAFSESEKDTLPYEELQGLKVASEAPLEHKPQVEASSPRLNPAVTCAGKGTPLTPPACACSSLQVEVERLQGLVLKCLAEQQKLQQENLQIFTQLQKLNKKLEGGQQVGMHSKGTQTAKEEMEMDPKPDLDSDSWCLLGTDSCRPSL
Conditions: at 0.1 µM.

Sequence of Casein kinase II subunit alpha (Homo sapiens) (P68400 whole entry, looked up): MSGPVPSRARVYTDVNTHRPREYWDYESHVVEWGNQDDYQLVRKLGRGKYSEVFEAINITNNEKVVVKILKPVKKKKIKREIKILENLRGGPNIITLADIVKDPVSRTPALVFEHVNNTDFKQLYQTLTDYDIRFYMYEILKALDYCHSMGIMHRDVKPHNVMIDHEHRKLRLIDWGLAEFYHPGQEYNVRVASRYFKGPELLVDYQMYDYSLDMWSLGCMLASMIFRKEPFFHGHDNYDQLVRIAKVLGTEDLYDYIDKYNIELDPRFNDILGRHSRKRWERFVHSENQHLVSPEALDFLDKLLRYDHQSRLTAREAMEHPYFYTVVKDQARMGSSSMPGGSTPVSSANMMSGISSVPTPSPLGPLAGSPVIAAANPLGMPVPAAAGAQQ
Sequence of Serine/threonine-protein kinase Nek7 (Homo sapiens) (Q8TDX7 whole entry, looked up): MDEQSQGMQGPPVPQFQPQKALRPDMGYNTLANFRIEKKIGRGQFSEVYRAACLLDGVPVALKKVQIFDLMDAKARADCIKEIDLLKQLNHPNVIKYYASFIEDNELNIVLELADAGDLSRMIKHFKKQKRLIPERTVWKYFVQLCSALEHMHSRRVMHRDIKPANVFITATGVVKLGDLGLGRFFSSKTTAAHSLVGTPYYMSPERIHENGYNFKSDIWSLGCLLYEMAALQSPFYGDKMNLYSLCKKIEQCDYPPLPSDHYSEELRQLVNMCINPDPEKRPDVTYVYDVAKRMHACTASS
Sequence of Sphingosine kinase 1 (Homo sapiens) (Q9NYA1 whole entry): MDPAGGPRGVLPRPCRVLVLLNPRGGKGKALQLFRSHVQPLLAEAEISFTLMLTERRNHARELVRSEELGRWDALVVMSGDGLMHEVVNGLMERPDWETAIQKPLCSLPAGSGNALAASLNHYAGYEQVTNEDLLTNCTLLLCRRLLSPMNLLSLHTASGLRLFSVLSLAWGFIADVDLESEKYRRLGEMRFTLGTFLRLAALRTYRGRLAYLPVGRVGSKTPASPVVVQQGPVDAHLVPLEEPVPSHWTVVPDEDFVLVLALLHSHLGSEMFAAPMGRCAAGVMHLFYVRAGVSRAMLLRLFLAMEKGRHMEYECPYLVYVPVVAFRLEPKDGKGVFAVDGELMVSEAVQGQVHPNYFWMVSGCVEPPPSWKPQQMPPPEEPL

Consider `CCn1c(-c2nonc2N)nc2cncc(C(=O)NCCNC)c21`, for which the inhibition was -1.79% in test [1]; -0.3% in test [2]; 8.93% in test [3]; 4.41% in test [4]; 2.99% in test [5]; 8.82% in [6]. Also, the inhibition in [7] was 14.1%; in test [8], 6.55%; in [9], 7.92%; in test [10], 7.73%; in test [11] it was 17.6%; in test [12], 2.71%. The inhibition is 5.36% in test [13]; 6.66% in [14]; 6.84% in [15]; -0.45% in test [16]; 0.9% in [17]; 3.5% in test [18]. Moreover, the inhibition in test [19] was 4.72%; in [20], 7.8%.
